From PubChem BioAssay (Tox21)
Inconclusive results are not listed. The source made the active and inactive calls. Unless noted, calls follow the shape of the dose curve; as a rule, active = well fitted curve in the direction sought with a large enough effect in the repeat runs; inconclusive = weak or mixed curves; inactive = no such curve, though single readings can be large; an effect the other way counts as inactive or inconclusive.

What was measured:
[1] = qHTS assay to identify aromatase inhibitors - cell viability counter screen (AID 743084);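 also: cells stimulated with testosterone during compound exposure; nearly all actives have a fitted effect of over 55% in size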
[2] = biological target: Aryl hydrocarbon receptor (Homo sapiens) (UniProt P35869); assay: qHTS assay to identify small molecule that activate the aryl hydrocarbon receptor (AhR) signaling pathway (AID 743085);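 also: HG2L7.5c1 human HepG2 liver cells with stably integrated DRE-driven firefly reporter; series mostly up to about 70 µM; nearly all actives have a fitted effect of over 15% in size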
Summary of the method: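 Steps: seed HepG2-AhR-luc cells; allow 5 h at 37C; pin-transfer test compound or vehicle; incubate 24 h at 37C; add viability dye (30 min, 37C) and read fluorescence; add luciferase substrate (30 min, RT) and read luminescence.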

[3] = qHTS assay to identify small molecule that activate the aryl hydrocarbon receptor (AhR) signaling pathway - cell viability counter screen (AID 743086);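 also: HepG2 liver cells carrying the AhR DRE luciferase reporter; series mostly up to about 70 µM; nearly all actives have a fitted effect of over 45% in size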
Summary of the method: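 HepG2-AhR-luc (HG2L7.5c1) cells, 4000/well, were preincubated 5 h at 37C, exposed to compound in qHTS format for 24 hr at 37C, then given CellTiter-Fluor for 30 min; viability was read as fluorescence in the reporter wells.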

[4] = biological target: Peroxisome proliferator-activated receptor gamma (Homo sapiens) (UniProt P37231); assay: qHTS assay to identify small molecule agonists of the peroxisome proliferator-activated receptor gamma (PPARg) signaling pathway (AID 743094; active = well fitted activation curve with a large enough effect in the signal ratio in the repeat runs, not every such curve was filed as active; the % refers to the signal ratio)
Summary of the method: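 Agonist activity was taken from a beta-lactamase reporter (FRET substrate, 1 h at room temperature) in HEK293H cells carrying a PPARg UAS-bla construct. Compounds in DMSO were incubated 17 h at 37C after a 5 h cell pre-incubation.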

[5] = biological target: Peroxisome proliferator-activated receptor gamma (Homo sapiens) (UniProt P37231); assay: qHTS assay to identify small molecule antagonists of the peroxisome proliferator-activated receptor gamma (PPARg) signaling pathway (AID 743191; calls by dose curve; also: series mostly up to about 63 µM; nearly all actives have a fitted effect of over 30% in size)
Summary of the method: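 GeneBLAzer PPARg UAS-bla HEK293H cells carrying a UAS-driven beta-lactamase reporter were plated at 3000 cells/well, preincubated 5 h at 37C, then given compound for 17 h at 37C; LiveBLAzer B/G FRET substrate was read after 1 h at room temperature.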

[6] = qHTS assay to identify small molecule antagonists of the peroxisome proliferator-activated receptor gamma (PPARg) signaling pathway - cell viability counter screen (AID 743194); also: nearly all actives have a fitted effect of over 55% in size
Summary of the method: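 PPARg-UAS-bla HEK293H cells were plated, rested 5 h at 37 C, then treated with compounds plus rosiglitazone (50 nM final) for 17 h at 37 C; viability was then read by CellTiter-Glo luminescence after 30 min at room temperature.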

[7] = qHTS assay for small molecule agonists of the antioxidant response element (ARE) signaling pathway - cell viability counter screen (AID 743203; calls by dose curve; also: nearly all actives have a fitted effect of over 55% in size)
Summary of the method: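 Viability counter screen: CellTiter-Glo luminescence, read after 30 min at room temperature, in ARE-bla HepG2 wells. Compound exposure lasted 16 h at 37C/5% CO2, following a 5 h pre-incubation of the cells after plating.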

[8] = qHTS assay for small molecule activators of the heat shock response signaling pathway - cell viability counter screen (AID 743209); also: nearly all actives have a fitted effect of over 50% in size
Summary of the method: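 Cytotoxicity counter screen run in the same wells as the heat-shock bla reporter assay: HeLa HSE-bla cells, 5 h compound exposure at 37 C, viability read by CellTiter-Glo luminescence.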

[9] = qHTS assay to identify small molecule agonists of the peroxisome proliferator-activated receptor delta (PPARd) signaling pathway - cell viability counter screen (AID 743211); also: nearly all actives have a fitted effect of over 55% in size
Summary of the method: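 Viability of GeneBLAzer PPARd UAS-bla HEK293H cells was assessed after 17 h compound incubation at 37C, using CellTiter-Glo reagent added after the reporter read and luminescence recorded 30 min later.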

[10] = biological target: Peroxisome proliferator-activated receptor delta (Homo sapiens) (UniProt Q03181); assay: qHTS assay to identify small molecule agonists of the peroxisome proliferator-activated receptor delta (PPARd) signaling pathway (AID 743212; calls by dose curve)
Summary of the method: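 Cells expressing a UAS-driven beta-lactamase reporter (PPARd-bla HEK293H) were given test compounds after a 5 h settle and kept at 37 C. Reporter activity was then measured as FRET fluorescence using LiveBLAzer B/G substrate.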

[11] = qHTS assay to identify small molecule antagonists of the peroxisome proliferator-activated receptor delta (PPARd) signaling pathway - cell viability counter screen (AID 743213); also: nearly all actives have a fitted effect of over 50% in size
Summary of the method: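 In this counter screen, HEK293H cells carrying a UAS-beta-lactamase reporter are co-treated with test compounds and 300 nM L165041 (final) for 17 h at 37 C; cell viability is quantified by CellTiter-Glo luminescence.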

[12] = biological target: Peroxisome proliferator-activated receptor delta (Homo sapiens) (UniProt Q03181); assay: qHTS assay to identify small molecule antagonists of the peroxisome proliferator-activated receptor delta (PPARd) signaling pathway (AID 743215; active = well fitted inhibition curve with a large enough effect in the signal ratio in the repeat runs, not every such curve was filed as active; the % refers to the signal ratio;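 also: cells stimulated with agonist L165041 at 300 nM final during compound exposure; series mostly up to about 62 µM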)
Summary of the method: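 Agonist L165041 (300 nM final) added with compound to PPARd-bla HEK293H UAS-bla reporter cells; 17 h incubation at 37 C. Read-out: LiveBLAzer FRET substrate, 2 h at room temperature, fluorescence intensity.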

[13] = qHTS assay to identify small molecule antagonists of the farnesoid-X-receptor (FXR) signaling pathway - cell viability counter screen (AID 743221; active = well fitted cell-killing curve with a large enough effect in the repeat runs, not every such curve was filed as active; also: nearly all actives have a fitted effect of over 50% in size)
Summary of the method: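 Quantitative HTS of the Tox21 10K library run in parallel with the beta-lactamase reporter read. HEK 293T cells carrying a UAS-driven bla reporter got compound and 50 uM CDCA (final) for 16 h; ATP-based luminescence followed.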

[14] = biological target: Vitamin D3 receptor (Homo sapiens) (UniProt P11473); assay: qHTS assay to identify small molecule agonists of the vitamin D receptor (VDR) signaling pathway (AID 743222; calls by dose curve)
Summary of the method: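 Agonist mode, beta-lactamase reporter: fluorescence from LiveBLAzer B/G FRET substrate (2 h, room temperature) read after 16 h compound treatment at 37 C of VDR-bla cells, which were pre-incubated 4 h after seeding.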

[15] = biological target: Vitamin D3 receptor (Homo sapiens) (UniProt P11473); assay: qHTS assay to identify small molecule antagonists of the vitamin D receptor (VDR) signaling pathway (AID 743223; active = well fitted inhibition curve with a large enough effect in the signal ratio in the repeat runs, not every such curve was filed as active; the % refers to the signal ratio)
Summary of the method: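 Fluorescence from LiveBLAzer B/G FRET substrate, read after 2 h at room temperature, reflects beta-lactamase reporter activity in VDR-bla cells treated 16 h at 37C with compounds and agonist 1alpha,25-dihydroxyvitamin D3 (3 nM final).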

[16] = qHTS assay for small molecule agonists of the antioxidant response element (ARE) signaling pathway (AID 743202; active = well fitted activation curve with a large enough effect in the signal ratio in the repeat runs, not every such curve was filed as active; the % refers to the signal ratio)
Summary of the method: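 Steps: seed ARE-bla HepG2 cells (2,000/well); incubate 5 h at 37 C; add compounds by pin tool; incubate 16 h at 37 C; add FRET substrate; read fluorescence after 2 h at RT.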

[17] = qHTS assay for small molecule activators of the heat shock response signaling pathway (AID 743210; active = well fitted activation curve with a large enough effect in the signal ratio in the repeat runs, with a control signal flat, not every such curve was filed as active; the % refers to the signal ratio;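 also: HeLa cells with beta-lactamase reporter driven by heat shock elements; series mostly up to about 63 µM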)
Summary of the method: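 Activation of heat shock element-controlled beta-lactamase expression is measured in HeLa cells by LiveBLAzer FRET fluorescence, with compound exposure lasting 5 h at 37 C and substrate loading 2.5 h at room temperature.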

[18] = biological target: Bile acid receptor (Homo sapiens) (UniProt Q96RI1); assay: qHTS assay to identify small molecule antagonists of the farnesoid-X-receptor (FXR) signaling pathway (AID 743217; active = well fitted inhibition curve with a large enough effect in the signal ratio in the repeat runs, not every such curve was filed as active; the % refers to the signal ratio)
Summary of the method: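 Antagonist mode: chenodeoxycholic acid at 50 uM final stimulates a UAS-driven beta-lactamase reporter in HEK 293T FXR-bla cells during 16 h, 37C compound exposure. Read-out is FRET substrate fluorescence after 2 h at room temperature.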

[19] = qHTS assay to identify small molecule agonists of the farnesoid-X-receptor (FXR) signaling pathway - cell viability counter screen (AID 743218); also: nearly all actives have a fitted effect of over 45% in size
Summary of the method: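 Viability counter screen in the same wells: CellTiter-Glo luminescence, 30 min room-temperature incubation, measured after the beta-lactamase read. Cells were GeneBLAzer FXR-UAS-bla HEK 293T, compound-treated 16 h at 37C.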

[20] = biological target: Bile acid receptor (Homo sapiens) (UniProt Q96RI1); assay: qHTS assay to identify small molecule agonists of the farnesoid-X-receptor (FXR) signaling pathway (AID 743220; active = well fitted activation curve with a large enough effect in the signal ratio in the repeat runs, not every such curve was filed as active; the % refers to the signal ratio)
Summary of the method: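 FXR-UAS-bla HEK 293T cells carrying a UAS-driven beta-lactamase reporter were plated for 5 h at 37C/5% CO2, then exposed to DMSO-dissolved Tox21 10K compounds for 16 h at 37C. A LiveBLAzer B/G FRET substrate was loaded for 2 h at room temperature before fluorescence reading.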

Measured: Potency

Peroxisome proliferator-activated receptor delta (Homo sapiens), sequence (Q03181 whole entry, looked up): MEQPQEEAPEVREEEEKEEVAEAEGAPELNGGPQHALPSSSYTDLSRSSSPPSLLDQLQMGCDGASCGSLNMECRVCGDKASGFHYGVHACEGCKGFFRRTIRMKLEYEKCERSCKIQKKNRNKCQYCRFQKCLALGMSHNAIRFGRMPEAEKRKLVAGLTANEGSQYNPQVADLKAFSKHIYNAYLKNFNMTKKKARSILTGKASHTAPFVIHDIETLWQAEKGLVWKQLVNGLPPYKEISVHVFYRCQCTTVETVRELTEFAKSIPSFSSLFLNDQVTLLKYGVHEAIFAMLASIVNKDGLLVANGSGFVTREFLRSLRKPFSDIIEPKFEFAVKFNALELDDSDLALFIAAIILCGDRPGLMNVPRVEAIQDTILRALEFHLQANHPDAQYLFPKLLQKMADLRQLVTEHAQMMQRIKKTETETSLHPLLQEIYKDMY
Vitamin D3 receptor (Homo sapiens), sequence (P11473 whole entry, looked up): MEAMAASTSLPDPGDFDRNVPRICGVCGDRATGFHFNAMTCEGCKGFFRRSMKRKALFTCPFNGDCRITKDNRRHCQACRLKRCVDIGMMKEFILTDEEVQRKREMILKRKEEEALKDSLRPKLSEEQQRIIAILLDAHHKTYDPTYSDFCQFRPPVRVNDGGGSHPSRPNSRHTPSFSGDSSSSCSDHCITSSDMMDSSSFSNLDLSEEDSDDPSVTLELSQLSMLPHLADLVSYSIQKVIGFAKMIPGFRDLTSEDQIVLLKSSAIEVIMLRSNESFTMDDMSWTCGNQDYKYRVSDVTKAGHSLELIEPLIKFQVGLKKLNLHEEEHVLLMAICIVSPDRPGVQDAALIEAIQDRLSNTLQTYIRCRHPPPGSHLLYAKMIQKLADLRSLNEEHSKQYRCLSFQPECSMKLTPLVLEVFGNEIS
Bile acid receptor (Homo sapiens), sequence (Q96RI1 whole entry, looked up): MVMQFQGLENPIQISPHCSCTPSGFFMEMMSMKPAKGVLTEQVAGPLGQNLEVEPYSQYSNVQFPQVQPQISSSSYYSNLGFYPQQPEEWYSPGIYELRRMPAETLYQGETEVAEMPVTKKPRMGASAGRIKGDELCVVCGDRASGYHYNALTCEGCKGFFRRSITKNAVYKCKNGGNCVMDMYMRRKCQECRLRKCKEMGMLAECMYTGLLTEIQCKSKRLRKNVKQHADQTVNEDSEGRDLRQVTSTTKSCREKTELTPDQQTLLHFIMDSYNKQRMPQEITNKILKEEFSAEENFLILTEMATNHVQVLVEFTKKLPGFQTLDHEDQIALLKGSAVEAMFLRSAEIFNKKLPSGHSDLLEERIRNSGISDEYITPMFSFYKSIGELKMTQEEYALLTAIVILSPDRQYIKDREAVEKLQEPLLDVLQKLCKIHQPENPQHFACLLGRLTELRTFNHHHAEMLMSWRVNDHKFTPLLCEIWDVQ
Aryl hydrocarbon receptor (Homo sapiens), sequence (P35869 whole entry, looked up): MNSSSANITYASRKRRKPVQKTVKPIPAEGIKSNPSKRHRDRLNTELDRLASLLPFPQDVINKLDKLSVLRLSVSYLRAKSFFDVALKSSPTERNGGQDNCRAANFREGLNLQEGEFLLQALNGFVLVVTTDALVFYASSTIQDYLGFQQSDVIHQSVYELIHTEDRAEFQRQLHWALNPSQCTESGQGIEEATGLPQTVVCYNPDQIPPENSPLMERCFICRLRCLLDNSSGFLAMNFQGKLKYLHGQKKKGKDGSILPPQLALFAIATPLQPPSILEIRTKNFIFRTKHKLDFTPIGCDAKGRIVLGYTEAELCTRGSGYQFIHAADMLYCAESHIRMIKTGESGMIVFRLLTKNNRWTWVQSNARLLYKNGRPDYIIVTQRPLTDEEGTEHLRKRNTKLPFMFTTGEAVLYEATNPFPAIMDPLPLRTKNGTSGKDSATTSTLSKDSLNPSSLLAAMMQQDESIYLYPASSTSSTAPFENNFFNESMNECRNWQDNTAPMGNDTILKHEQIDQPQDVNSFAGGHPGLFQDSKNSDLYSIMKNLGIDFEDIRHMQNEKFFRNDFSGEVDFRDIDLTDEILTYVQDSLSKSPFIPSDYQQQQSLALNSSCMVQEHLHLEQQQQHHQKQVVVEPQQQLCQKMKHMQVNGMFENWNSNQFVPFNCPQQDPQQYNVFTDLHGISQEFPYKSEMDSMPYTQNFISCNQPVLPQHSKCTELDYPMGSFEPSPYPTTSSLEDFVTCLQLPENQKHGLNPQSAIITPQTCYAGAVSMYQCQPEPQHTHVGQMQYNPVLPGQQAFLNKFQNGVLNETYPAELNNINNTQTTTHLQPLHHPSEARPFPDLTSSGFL
Peroxisome proliferator-activated receptor gamma (Homo sapiens), sequence (P37231 whole entry, looked up): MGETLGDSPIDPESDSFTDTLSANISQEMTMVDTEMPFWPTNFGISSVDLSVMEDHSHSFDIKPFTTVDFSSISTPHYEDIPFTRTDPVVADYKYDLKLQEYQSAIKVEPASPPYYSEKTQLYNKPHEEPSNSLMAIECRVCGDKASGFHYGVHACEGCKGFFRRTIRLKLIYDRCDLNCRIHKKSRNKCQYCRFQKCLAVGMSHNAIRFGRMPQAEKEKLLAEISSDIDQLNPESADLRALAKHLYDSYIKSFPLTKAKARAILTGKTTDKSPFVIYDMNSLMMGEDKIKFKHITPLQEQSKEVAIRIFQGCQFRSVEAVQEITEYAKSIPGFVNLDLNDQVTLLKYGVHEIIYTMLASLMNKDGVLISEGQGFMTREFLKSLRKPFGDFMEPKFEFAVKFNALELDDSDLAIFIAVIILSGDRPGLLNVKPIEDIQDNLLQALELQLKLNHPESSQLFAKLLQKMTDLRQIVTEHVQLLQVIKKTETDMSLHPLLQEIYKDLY

CCCCCCCCCOCC1CO1 (stereo not given)
inactive: [1] | [2] | [3] | [4] | [5] | [6] | [7] | [8] | [9] | [10] | [11] | [12] | [13] | [14] | [15]

O=S1(=O)CCCC1
inactive: [1] | [2] | [3] | [4] | [5] | [6] | [16] | [7] | [17] | [9] | [11] | [18] | [19] | [20] | [13] | [14] | [15]

OC[C@@H](O)[C@H](O)[C@@H](O)[C@@H](O)CO
inactive: [1] | [2] | [3] | [4] | [5] | [6] | [16] | [8] | [17] | [9] | [11] | [13] | [14]

C[C@H](CCC(=O)O)[C@H]1CC[C@H]2[C@@H]3[C@H](O)C[C@@H]4C[C@H](O)CC[C@]4(C)[C@H]3C[C@H](O)[C@]12C
inactive: [1] | [2] | [3] | [4] | [5] | [6] | [16] | [8] | [17] | [9] | [11] | [18] | [19] | [20] | [13]

BrC/C=C/CBr
inactive: [1] | [2] | [3] | [4] | [5] | [6] | [7] | [8] | [17] | [9] | [10] | [11] | [12] | [18] | [19] | [20] | [13]

NCCc1ccn[nH]1
inactive: [1] | [2] | [3] | [4] | [5] | [6] | [7] | [8] | [17] | [9] | [10] | [11] | [12] | [19] | [13]

CCN(CCC#N)c1ccccc1
inactive: [1] | [2] | [3] | [4] | [5] | [6] | [7] | [8] | [17] | [9] | [10] | [11] | [18] | [19] | [13] | [14]

COC(=O)CCC(=O)O
inactive: [1] | [2] | [3] | [4] | [5] | [6] | [7] | [8] | [17] | [9] | [11] | [19] | [13] | [14] | [15]

Cc1cc(C)cc([N+](=O)[O-])c1
inactive: [1] | [2] | [3] | [4] | [6] | [16] | [7] | [8] | [17] | [9] | [10] | [12] | [18] | [19] | [20] | [13] | [14] | [15]

SCCSCCS
inactive: [1] | [2] | [3] | [4] | [6] | [16] | [7] | [8] | [17] | [9] | [10] | [11] | [12] | [18] | [19] | [20] | [13] | [14]

CO[Si](CCCCl)(OC)OC
inactive: [1] | [2] | [3] | [4] | [6] | [7] | [8] | [17] | [9] | [10] | [11] | [19] | [13] | [14] | [15]

CCCCCCCCOC(C)=O
inactive: [1] | [2] | [3] | [4] | [5] | [16] | [7] | [8] | [9] | [10] | [11] | [12] | [19] | [13] | [14]

CCCCC(CC)C(=O)OC(C)C (stereo not given)
inactive: [1] | [2] | [3] | [4] | [6] | [16] | [7] | [8] | [17] | [9] | [11] | [18] | [19] | [20] | [13] | [14]
